Source: PubChem BioAssay (NCATS)
Values without a mark were called inactive. For some assays here: Results with a measured potency or affinity are listed apart. Calls of active or inactive are those of the source. No rule for the calls is given here.

Legend:
[1] = Ebola virus entry assay, green fluorescence channel
[2] = Ebola virus entry assay, blue channel fluorescence
[3] = Ebola virus entry assay, ratio channel
[4] = Ebola virus entry assay, reporter ratio channel; Channel type: primary
For efficacy in this document: 0% is about no effect.

SMILES | efficacy [1] [%] | AC50 [2] | AC50 [3] | AC50 [4] | outcome [3] | outcome [2] | outcome [4]
COCC(=O)O[C@]1(CCN(C)CCCc2nc3ccccc3[nH]2)CCc2cc(F)ccc2[C@@H]1C(C)C | -180 | 2.24 µM (active) | 2.24 µM (active) | 2.24 µM (active) | – | – | –
COc1ccc(CCN(C)CCCC(C#N)(c2cc(OC)c(OC)c(OC)c2)C(C)C)cc1OC (stereo not drawn) | 75 | 15.8 µM (active) | 14.1 µM (active) | 14.1 µM (active) | – | – | –
CCOC(=O)Cn1cccc1-c1nc(-c2ccc(OC)cc2)c(-c2ccc(OC)cc2)s1 | 34.5 | 0.708 µM (active) | 0.708 µM (active) | 0.708 µM (active) | – | – | –
OC(CCCN1CCCCC1)(c1ccccc1)c1ccccc1 | 50.3 | 10 µM (active) | 7.94 µM (active) | 7.94 µM (active) | – | – | –
OC(CCN1CCCCC1)(c1ccccc1)c1ccccc1 | 36.7 | 31.6 µM (active) | 28.2 µM (active) | 28.2 µM (active) | – | – | –
CN1CCN(C2=Nc3ccccc3Sc3ccc(Cl)cc32)CC1 | 66 | 39.8 µM (active) | – | 39.8 µM (active) | inactive | – | –
Oc1ccc(CCNCCCCCCNCCc2ccccc2)cc1O | 30.5 | 1.12 µM (active) | 1 µM (active) | 1 µM (active) | – | – | –
Cc1cccc(CN2CCN(C(c3ccccc3)c3ccc(Cl)cc3)CC2)c1 (stereo not drawn) | 38.6 | 22.4 µM (active) | 22.4 µM (active) | 22.4 µM (active) | – | – | –
CC1CCCCN1CCCOC(=O)c1ccc(OC2CCCCC2)cc1 (stereo not drawn) | 86.1 | 8.91 µM (active) | 7.94 µM (active) | 7.94 µM (active) | – | – | –
c1cc(CN2CCCCC2)cc(OCCCNc2nc3ccccc3s2)c1 | 69.1 | 12.6 µM (active) | 12.6 µM (active) | 12.6 µM (active) | – | – | –
Cc1nc2sccn2c(=O)c1CCN1CCC(=C(c2ccc(F)cc2)c2ccc(F)cc2)CC1 | 82.1 | 17.8 µM (active) | 15.8 µM (active) | 15.8 µM (active) | – | – | –
O=C1C(c2[nH]c3ccccc3c2O)=Nc2ccccc21 | 51.6 | – | – | – | inactive | inactive | inactive
C[C@H]1C[C@H]2[C@@H]3CCC4=CC(=O)C=C[C@]4(C)[C@@]3(Cl)[C@@H](O)C[C@]2(C)[C@@]1(O)C(=O)CO | 103 | 25.1 µM (active) | 20 µM (active) | 20 µM (active) | – | – | –
CCN(CC)CCOC(=O)C(Cc1cccc2ccccc12)CC1CCCO1 (stereo not drawn) | 78.5 | 12.6 µM (active) | 11.2 µM (active) | 11.2 µM (active) | – | – | –
O=C(CCCN1CCC(O)(c2ccc(Br)cc2)CC1)c1ccc(F)cc1 | 36.8 | 7.94 µM (active) | 5.62 µM (active) | 5.62 µM (active) | – | – | –
CCN(CC)CCNc1ccc(CO)c2sc3ccccc3c(=O)c12 | 47.9 | 17.8 µM (active) | 14.1 µM (active) | 14.1 µM (active) | – | – | –
CC(NCCC(c1ccccc1)c1ccccc1)c1ccccc1 (stereo not drawn) | -189 | 2 µM (active) | 2.51 µM (active) | 2.51 µM (active) | – | – | –
